From the supplement of paper PMC8728848
The sample as a whole holds a higher share of the strongest signals than the screen did.

Experiments:
Test in all cases: glycan array binding signal (z-score within array); higher = stronger binding
Settings in all cases: glycan notation: IUPAC condensed, linker removed
[1] = molecular target: Fuc(a1-2)Gal(b1-3)[Fuc(a1-4)]GlcNAc(b1-2)Man(a1-3)[Fuc(a1-2)Gal(b1-3)[Fuc(a1-4)]GlcNAc(b1-2)Man(a1-6)]Man(b1-4)GlcNAc(b1-4)GlcNAc
Summary of the method: (§1)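 Negative Z-scores can be read as non-binding. The Z-score is calculated within each array and then averaged across arrays of one protein sequence at different concentrations or buffers and across linkers. Arrays, 3228 in all, were curated from the Consortium for Functional Glycomics database and kept only where the protein sequence was available.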

[2] = molecular target: Fuc(a1-2)[GalNAc(a1-3)]Gal(b1-4)GlcNAc
Summary of the method: as §1

[3] = molecular target: Fuc(a1-2)[GalNAc(a1-3)]Gal(b1-4)GlcNAc(b1-2)Man(a1-3)[GalNAc(a1-3)[Fuc(a1-2)]Gal(b1-4)GlcNAc(b1-2)Man(a1-6)]Man(b1-4)GlcNAc(b1-4)GlcNAc
Summary of the method: as §1

[4] = molecular target: Fuc(a1-3)[Gal(b1-4)]GlcNAc
Summary of the method: as §1

[5] = molecular target: Fuc(a1-3)[Gal(b1-4)]GlcNAc(b1-2)Man(a1-3)[Fuc(a1-3)[Gal(b1-4)]GlcNAc(b1-2)Man(a1-6)]Man(b1-4)GlcNAc(b1-4)GlcNAc
Summary of the method: as §1

[6] = molecular target: Fuc(a1-3)[Gal3S(b1-4)]GlcNAc
Summary of the method: as §1

[7] = molecular target: Fuc(a1-3)[GalNAc(b1-4)]GlcNAc
Summary of the method: as §1

[8] = molecular target: Gal(a1-3)Gal(b1-4)[Fuc(a1-3)]GlcNAc(b1-2)Man(a1-3)[Gal(a1-3)Gal(b1-4)[Fuc(a1-3)]GlcNAc(b1-2)Man(a1-6)]Man(b1-4)GlcNAc(b1-4)GlcNAc
Summary of the method: as §1

[9] = molecular target: Gal(b1-3)GalNAc(b1-4)Gal(b1-4)Glc
Summary of the method: as §1

[10] = molecular target: Gal(b1-3)GlcNAc(b1-2)Man(a1-3)[Gal(b1-3)GlcNAc(b1-2)Man(a1-6)]Man(b1-4)GlcNAc(b1-4)[Fuc(a1-6)]GlcNAc
Summary of the method: as §1

[11] = molecular target: Gal(b1-3)[Fuc(a1-4)]GlcNAc(b1-2)Man(a1-3)[Gal(b1-3)[Fuc(a1-4)]GlcNAc(b1-2)Man(a1-6)]Man(b1-4)GlcNAc(b1-4)[Fuc(a1-6)]GlcNAc
Summary of the method: as §1

[12] = molecular target: Gal(b1-4)GlcNAc(b1-2)[Gal(b1-4)GlcNAc(b1-4)]Man(a1-3)[Gal(b1-4)GlcNAc(b1-2)Man(a1-6)]Man(b1-4)GlcNAc(b1-4)GlcNAc
Summary of the method: as §1

[13] = molecular target: Gal3S(b1-4)GlcNAc6S
Summary of the method: as §1

[14] = molecular target: Gal4S(b1-4)GlcNAc
Summary of the method: as §1

[15] = molecular target: GlcNAc(b1-2)Man(a1-3)[GlcNAc(b1-2)Man(a1-6)]Man(b1-4)GlcNAc(b1-4)GlcNAc
Summary of the method: as §1

[16] = molecular target: GlcNAc(b1-4)GlcNAc(b1-4)GlcNAc(b1-4)GlcNAc(b1-4)GlcNAc
Summary of the method: as §1

[17] = molecular target: Kdn(a2-3)Gal(b1-3)GlcNAc
Summary of the method: as §1

[18] = molecular target: Neu5Ac(a2-3)Gal(b1-3)GalNAc(b1-3)Gal(a1-4)Gal(b1-4)Glc
Summary of the method: as §1

[19] = molecular target: Neu5Ac(a2-3)Gal(b1-4)GlcNAc(b1-6)[Neu5Ac(a2-3)Gal(b1-3)]GalNAc
Summary of the method: as §1

[20] = molecular target: Neu5Ac(a2-3)Gal(b1-4)[Fuc(a1-3)]GlcNAc(b1-3)Gal
Summary of the method: as §1

[21] = molecular target: Neu5Ac(a2-3)Gal(b1-4)[Fuc(a1-3)]GlcNAc(b1-3)Gal(b1-4)GlcNAc
Summary of the method: as §1

[22] = molecular target: Neu5Ac(a2-3)Gal(b1-4)[Fuc(a1-3)]GlcNAc6S
Summary of the method: as §1

[23] = molecular target: Neu5Ac(a2-3)Gal6S(b1-4)GlcNAc
Summary of the method: as §1

[24] = molecular target: Neu5Ac(a2-6)Gal(b1-4)GlcNAc6S
Summary of the method: as §1

[25] = molecular target: Neu5Ac(a2-8)Neu5Ac(a2-3)Gal(b1-4)Glc
Summary of the method: as §1

[26] = molecular target: Neu5Ac(a2-8)Neu5Ac(a2-8)Neu5Ac(a2-8)Neu5Ac(a2-3)[GalNAc(b1-4)]Gal(b1-4)Glc
Summary of the method: as §1

[27] = molecular target: Neu5Ac9Ac(a2-3)Gal(b1-3)GlcNAc
Summary of the method: as §1

[28] = molecular target: Neu5Gc(a2-3)Gal(b1-3)GlcNAc
Summary of the method: as §1

B1: CCL2 (Coprinopsis cinerea), B3GA02 (protein)
chain: MDSPAVTLSAGNYIIYNRVLSPRGEKLALTYPGRQRTPVTVSPLDGSSEQAWILRSYDSNSNTWTISPVGSPNSQIGWGAGNVPVVLPPNNYVWTLTLTSGGYNIQDGKRTVSWSLNNATAGEEVSIGADATFSGRWVIEKV
[1]
  glycan array binding signal (z-score): -0.067
[2]
  glycan array binding signal (z-score): -0.286
[3]
  glycan array binding signal (z-score): -0.269
[4]
  glycan array binding signal (z-score): 0.752
[5]
  glycan array binding signal (z-score): 3.53
[6]
  glycan array binding signal (z-score): -0.279
[7]
  glycan array binding signal (z-score): 4.84
[8]
  glycan array binding signal (z-score): 4.37
[9]
  glycan array binding signal (z-score): -0.293
[10]
  glycan array binding signal (z-score): -0.283
[11]
  glycan array binding signal (z-score): -0.19
[12]
  glycan array binding signal (z-score): -0.268
[13]
  glycan array binding signal (z-score): -0.276
[14]
  glycan array binding signal (z-score): -0.26
[15]
  glycan array binding signal (z-score): -0.257
[16]
  glycan array binding signal (z-score): -0.255
[17]
  glycan array binding signal (z-score): -0.257
[18]
  glycan array binding signal (z-score): -0.278
[19]
  glycan array binding signal (z-score): -0.27
[20]
  glycan array binding signal (z-score): 5.39
[21]
  glycan array binding signal (z-score): 4.93
[22]
  glycan array binding signal (z-score): 4.45
[23]
  glycan array binding signal (z-score): 4.88
[24]
  glycan array binding signal (z-score): -0.205
[25]
  glycan array binding signal (z-score): -0.275
[26]
  glycan array binding signal (z-score): -0.286
[27]
  glycan array binding signal (z-score): -0.294
[28]
  glycan array binding signal (z-score): -0.282
